Measured values reported in PubChem BioAssay.
Records with an inconclusive call do not appear. The source made the active and inactive calls.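 The calls were made as follows, unless noted: active = GFP signal, as percent of the solvent control, above the screen mean plus 3 SD, about 149; inconclusive = no reading because the compound's own fluorescence upset strain identification; inactive = the rest.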

Columns and labels:
[1] = yeast TOR pathway RPL19A-GFP modulators, primary screen, cell-based, S. cerevisiae, multiplex flow cytometry (AID 1862; in the data active = percent of DMSO control GFP below about 86%;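 also: lower values mimic rapamycin by blocking the RPL19A rise seen in DMSO cells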); details: S. cerevisiae RPL19A-GFP strain, flow cytometry fluorescence, 3 h; at 10 µM; stronger effect = lower value
[2] = modulators of MEP2-GFP levels in yeast, primary screen, S. cerevisiae, multiplex flow cytometry (AID 1867;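 active = GFP response, as percent of the DMSO control, above the screen-wide mean plus 3 SD, about 139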;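 also: median GFP channel fluorescence of barcode-gated MEP2-GFP cells measured by flow cytometry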); details: S. cerevisiae MEP2-GFP strain, 3 h, at 10 µM, stronger effect = higher value, 100% means same as DMSO wells
[3] = modulators of CIT2-GFP expression in yeast, primary screen, S. cerevisiae, GFP fusion, multiplex flow cytometry (AID 1870;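 active = percent response above a set limit, the screen-wide mean plus 3 SD, cut at about 130% in these data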;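 also: barcoded CIT2-GFP strain pooled with four other GFP strains with rapamycin as positive control; median GFP fluorescence per well over plate mean of DMSO wells so 100% = DMSO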); details: 3 h, at 10 µM, stronger effect = higher value
[4] = modulators of LAP4-GFP expression in yeast, primary screen, S. cerevisiae, multiplex flow cytometry (AID 1873); details: 3 h, at 10 µM, stronger effect = higher value
[5] = modulators of AGP1-GFP expression in yeast TOR pathway, primary screen, cell-based, multiplex flow cytometry, S. cerevisiae (AID 1887;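 active = GFP signal above the screen-wide mean plus 3 SD, that is over about 124.5% of the solvent control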;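 also: AGP1-GFP fusion strain of S. cerevisiae within a five-strain barcoded multiplex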); details: 3 h, at 10 µM, stronger effect = higher value
[6] = inhibitors of CD8+ T cell-vesicle binding, pilot screen, LFA-1/ICAM-1 modulator project, MLPCN validation set, flow cytometry (AID 2523;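 active = response below a set limit, under 55% cells CD8-positive and vesicle-bound, and CD8 cells' 90th-percentile brightness under 279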;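 as to vesicle binding response: mean PE anti-B7-1 fluorescence of CD8+ cells relative to row control; 100% = QL9-loaded vesicles with DMSO vehicle in the same plate row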); details: 2C mouse CD8+ T cells, at 7 µM, stronger effect = lower value; double positive events: measured here: CD8+/vesicle+ event percentage
[7] = biological target: Integrin beta-1 (Homo sapiens) + Integrin alpha-4 (Homo sapiens) (UniProt P13612+P05556); experiment: inhibition of HUTS-21 binding to VLA-4, pilot screen, VLA-4 allosteric modulator project, U937 cells, HUTS-21 mAb, flow cytometry, validation set (AID 2674;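 active = inhibition above 50%, about 3 SD of the validation set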;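 also: antibody binding induced by the VLA-4 ligand LDV present at three times its Kd; 0% = LDV ligand with antibody and no compound and 100% = antibody without LDV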); details: HUTS-21 LIBS mAb binding, at 6.7 µM, stronger effect = higher value, binding induced by LDV ligand
[8] = superoxide lowering in aged yeast cells, pilot screen, validation compound set (AID 2706;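 active = superoxide response below 65% of plate, a cut near 3 SD across the whole screen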;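 also: yeast exposed to compound for one week at 30 degrees C before staining; 100% = mean of all compound wells on the same plate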); details: S. cerevisiae aging, superoxide DHE fluorescence; at 10 µM, stronger effect = lower value
[9] = biological target: Beta-adrenergic receptor kinase 1 (Homo sapiens) (UniProt P25098); experiment: GRK2 binders displacing RNA aptamer, biochemical, validation, human GRK2, bead flow cytometry (AID 488806;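 active = aptamer binding inhibition above 30%, about 3 SD of noise from non-fluorescent compounds; inactive = inhibition at or below 30%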); details: bead-bound GRK2, FAM-aptamer displacement, at 10 µM, stronger effect = higher value
[10] = biological target: AP-2 complex subunit beta (Homo sapiens) (UniProt P63010); experiment: inhibitors of arrestin peptide binding to AP2, pilot screen, biochemical, validation set, GST-AP2 beads, flow cytometry (AID 504541;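 active = inhibition above 54%, about 3 SD of non-fluorescent compounds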;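 also: AP2 carries R879A mutation and is captured from E. coli lysate; bead-bound FITC arrestin peptide fluorescence measuring arrestin peptide binding to AP2; 0% = DMSO wells and 100% = excess unlabeled arrestin peptide control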); details: FITC arrestin peptide, at 10 µM, stronger effect = higher value, AP2 beta2 appendage fragment, R879A mutant
[11] = yeast V-ATPase proton transport modulators, S. cerevisiae, pHLuorin, HTS validation (AID 504600; in the data active = response above about 15%;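 also: plate controls were DMSO for no effect and reference compound for full effect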); details: S. cerevisiae pHLuorin cytosolic pH, at 10 µM, stronger effect = higher value
[12] = test system: anti-desmoglein-3 scFv antibody binding to human DSG3; experiment: inhibitors of anti-DSG3 scFv binding to DSG3, pilot screen, biochemical, validation compound set, bead-based, flow cytometry (AID 588368;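 active = binding below the plate cutoff, the plate median minus 3 SD, with a reading above zero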;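 also: signal is the median channel fluorescence of bead-bound GFP antibody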); details: Protein G beads, DSG3-Fc, scFv-GFP binding, at 10 µM, stronger effect = lower value
[13] = inhibitors of fungal efflux pumps CDR1, CDR2, MDR1, pilot screen, validation compound set, multiplex, phenotypic (AID 588506;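 active = efflux inhibition above 0.42, the validation set average plus 4 SD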;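 also: Nile Red retained in cells so higher fluorescence means more efflux inhibition; 0 = negative control wells and 1 = enniatin B 25 µM full block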); details: S. cerevisiae pump-expressing triplex, Nile Red efflux flow cytometry; at 10 µM; stronger effect = higher value; the pumps come from Candida albicans
[14] = biological target: ATP-binding cassette sub-family B member 6 (Homo sapiens) (UniProt Q9NP58); experiment: ABCB6 transporter inhibitors, pilot screen, K562-ABCB6 cells, flow cytometry, validation set (AID 588550;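 active = inhibition above the screen-wide mean plus 3 SD, about 51%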;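 also: 0% = DMSO wells and 100% = benzethonium chloride 70 µM positive control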); details: K562-ABCB6 porphyrin accumulation, 1 h, at 10 µM, stronger effect = higher value
[15] = promoters of myeloid differentiation in arrested cells, primary screen, cell-based, GFP/MAC1 double positive, flow cytometry, validation set (AID 588685;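 active = differentiation response of at least 50%, scaled between solvent and reference control, from cells with both markers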;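 also: compound exposure lasts four days before antibody staining and flow analysis; 0% = DMSO wells and 100% = 5 µM fulvestrant positive control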); details: ER-HoxA9 marrow cells, stronger effect = higher value, normalized: vehicle 0, fulvestrant 100

Beta-adrenergic receptor kinase 1 (Homo sapiens), sequence (P25098 whole entry, looked up): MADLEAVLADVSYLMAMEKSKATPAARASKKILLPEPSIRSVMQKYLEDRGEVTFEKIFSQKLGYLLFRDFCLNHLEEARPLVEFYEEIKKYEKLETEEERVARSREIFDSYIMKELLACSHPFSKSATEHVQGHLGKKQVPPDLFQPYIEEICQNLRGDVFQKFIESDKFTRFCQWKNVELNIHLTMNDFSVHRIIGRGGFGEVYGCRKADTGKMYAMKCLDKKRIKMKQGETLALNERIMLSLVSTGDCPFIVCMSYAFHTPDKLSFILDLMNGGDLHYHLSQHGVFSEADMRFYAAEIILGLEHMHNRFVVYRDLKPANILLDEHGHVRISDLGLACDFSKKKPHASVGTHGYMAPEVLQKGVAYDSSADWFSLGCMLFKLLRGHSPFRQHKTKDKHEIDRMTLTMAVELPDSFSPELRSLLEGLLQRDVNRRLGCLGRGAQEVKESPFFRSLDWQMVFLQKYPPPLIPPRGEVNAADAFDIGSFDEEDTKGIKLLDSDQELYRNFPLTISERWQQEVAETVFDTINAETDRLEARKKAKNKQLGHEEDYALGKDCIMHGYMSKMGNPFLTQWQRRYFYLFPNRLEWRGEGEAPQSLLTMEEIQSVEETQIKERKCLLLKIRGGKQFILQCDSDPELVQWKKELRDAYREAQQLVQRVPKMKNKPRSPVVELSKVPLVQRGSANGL
ATP-binding cassette sub-family B member 6 (Homo sapiens), sequence (Q9NP58 whole entry, looked up): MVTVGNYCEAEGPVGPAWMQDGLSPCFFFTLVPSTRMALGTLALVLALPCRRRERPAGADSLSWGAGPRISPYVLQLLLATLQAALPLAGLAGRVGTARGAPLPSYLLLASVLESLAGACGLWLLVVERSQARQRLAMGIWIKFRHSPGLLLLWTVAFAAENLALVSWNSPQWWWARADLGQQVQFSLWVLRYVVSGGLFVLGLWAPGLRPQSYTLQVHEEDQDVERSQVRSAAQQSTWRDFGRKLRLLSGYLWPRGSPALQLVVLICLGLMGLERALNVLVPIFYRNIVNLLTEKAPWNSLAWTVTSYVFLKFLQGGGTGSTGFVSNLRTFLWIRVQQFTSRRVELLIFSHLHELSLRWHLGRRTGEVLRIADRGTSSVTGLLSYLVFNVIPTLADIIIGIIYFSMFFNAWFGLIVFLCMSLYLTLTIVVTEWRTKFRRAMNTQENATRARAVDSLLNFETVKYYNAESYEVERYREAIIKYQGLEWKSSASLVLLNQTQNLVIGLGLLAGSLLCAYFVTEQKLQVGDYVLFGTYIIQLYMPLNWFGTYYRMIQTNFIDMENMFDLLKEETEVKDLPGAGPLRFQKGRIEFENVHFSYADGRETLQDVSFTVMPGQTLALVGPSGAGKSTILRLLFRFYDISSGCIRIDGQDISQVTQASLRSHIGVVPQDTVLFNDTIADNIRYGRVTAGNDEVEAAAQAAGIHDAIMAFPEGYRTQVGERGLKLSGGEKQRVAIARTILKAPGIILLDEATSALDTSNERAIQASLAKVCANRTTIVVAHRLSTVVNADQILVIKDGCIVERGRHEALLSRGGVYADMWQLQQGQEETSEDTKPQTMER
Integrin beta-1 (Homo sapiens) + Integrin alpha-4 (Homo sapiens), sequence (P05556 whole entry, looked up): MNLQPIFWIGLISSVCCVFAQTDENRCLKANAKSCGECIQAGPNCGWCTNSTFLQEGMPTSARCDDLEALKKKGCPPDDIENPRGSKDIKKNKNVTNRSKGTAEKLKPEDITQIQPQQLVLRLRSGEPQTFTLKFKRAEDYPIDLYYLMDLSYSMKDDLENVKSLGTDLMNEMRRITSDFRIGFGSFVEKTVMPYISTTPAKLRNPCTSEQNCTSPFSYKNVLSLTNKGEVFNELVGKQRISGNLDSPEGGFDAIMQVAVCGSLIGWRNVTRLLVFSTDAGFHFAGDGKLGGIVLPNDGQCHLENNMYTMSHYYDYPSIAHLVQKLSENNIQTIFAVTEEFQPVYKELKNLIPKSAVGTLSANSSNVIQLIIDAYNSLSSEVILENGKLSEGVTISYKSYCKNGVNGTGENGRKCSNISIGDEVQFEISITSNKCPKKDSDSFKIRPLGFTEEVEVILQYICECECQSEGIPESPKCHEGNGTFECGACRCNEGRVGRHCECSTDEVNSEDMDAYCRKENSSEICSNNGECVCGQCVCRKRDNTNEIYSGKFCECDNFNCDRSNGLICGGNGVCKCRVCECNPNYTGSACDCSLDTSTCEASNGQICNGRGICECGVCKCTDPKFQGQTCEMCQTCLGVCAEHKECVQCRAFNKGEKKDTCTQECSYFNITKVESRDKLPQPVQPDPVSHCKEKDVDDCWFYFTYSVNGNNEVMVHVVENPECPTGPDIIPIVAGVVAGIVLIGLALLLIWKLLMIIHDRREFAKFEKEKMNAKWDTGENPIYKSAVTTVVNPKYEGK
Integrin beta-1 (Homo sapiens) + Integrin alpha-4 (Homo sapiens), sequence (P13612 whole entry, looked up): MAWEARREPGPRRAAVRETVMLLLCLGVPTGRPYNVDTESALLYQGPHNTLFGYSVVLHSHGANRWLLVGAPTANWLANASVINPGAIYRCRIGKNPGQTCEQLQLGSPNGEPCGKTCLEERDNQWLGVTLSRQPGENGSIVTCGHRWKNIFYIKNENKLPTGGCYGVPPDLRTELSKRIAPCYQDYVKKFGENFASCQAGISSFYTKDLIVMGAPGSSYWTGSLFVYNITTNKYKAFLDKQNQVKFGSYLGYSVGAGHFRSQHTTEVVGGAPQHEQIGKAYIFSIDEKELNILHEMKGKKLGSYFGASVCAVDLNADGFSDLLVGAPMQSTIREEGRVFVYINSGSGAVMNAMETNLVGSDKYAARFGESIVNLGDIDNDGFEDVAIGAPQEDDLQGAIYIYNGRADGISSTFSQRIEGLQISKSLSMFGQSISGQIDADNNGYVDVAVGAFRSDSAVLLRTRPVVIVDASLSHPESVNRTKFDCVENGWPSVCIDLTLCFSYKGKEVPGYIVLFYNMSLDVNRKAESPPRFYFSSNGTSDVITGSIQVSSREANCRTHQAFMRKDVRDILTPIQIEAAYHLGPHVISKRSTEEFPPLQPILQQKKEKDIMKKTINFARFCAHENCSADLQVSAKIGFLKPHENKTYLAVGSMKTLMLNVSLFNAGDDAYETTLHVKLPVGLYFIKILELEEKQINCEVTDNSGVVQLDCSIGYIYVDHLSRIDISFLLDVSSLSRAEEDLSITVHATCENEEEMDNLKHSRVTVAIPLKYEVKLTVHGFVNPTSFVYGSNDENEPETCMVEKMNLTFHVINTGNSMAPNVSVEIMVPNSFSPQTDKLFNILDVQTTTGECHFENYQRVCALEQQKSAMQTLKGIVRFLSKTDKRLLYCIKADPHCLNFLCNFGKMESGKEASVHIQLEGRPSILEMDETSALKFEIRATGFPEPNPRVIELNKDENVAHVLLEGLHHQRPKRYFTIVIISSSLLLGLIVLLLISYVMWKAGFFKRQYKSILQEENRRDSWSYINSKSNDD
AP-2 complex subunit beta (Homo sapiens), sequence (P63010 whole entry, looked up, the tested form may be a part, one chain of several): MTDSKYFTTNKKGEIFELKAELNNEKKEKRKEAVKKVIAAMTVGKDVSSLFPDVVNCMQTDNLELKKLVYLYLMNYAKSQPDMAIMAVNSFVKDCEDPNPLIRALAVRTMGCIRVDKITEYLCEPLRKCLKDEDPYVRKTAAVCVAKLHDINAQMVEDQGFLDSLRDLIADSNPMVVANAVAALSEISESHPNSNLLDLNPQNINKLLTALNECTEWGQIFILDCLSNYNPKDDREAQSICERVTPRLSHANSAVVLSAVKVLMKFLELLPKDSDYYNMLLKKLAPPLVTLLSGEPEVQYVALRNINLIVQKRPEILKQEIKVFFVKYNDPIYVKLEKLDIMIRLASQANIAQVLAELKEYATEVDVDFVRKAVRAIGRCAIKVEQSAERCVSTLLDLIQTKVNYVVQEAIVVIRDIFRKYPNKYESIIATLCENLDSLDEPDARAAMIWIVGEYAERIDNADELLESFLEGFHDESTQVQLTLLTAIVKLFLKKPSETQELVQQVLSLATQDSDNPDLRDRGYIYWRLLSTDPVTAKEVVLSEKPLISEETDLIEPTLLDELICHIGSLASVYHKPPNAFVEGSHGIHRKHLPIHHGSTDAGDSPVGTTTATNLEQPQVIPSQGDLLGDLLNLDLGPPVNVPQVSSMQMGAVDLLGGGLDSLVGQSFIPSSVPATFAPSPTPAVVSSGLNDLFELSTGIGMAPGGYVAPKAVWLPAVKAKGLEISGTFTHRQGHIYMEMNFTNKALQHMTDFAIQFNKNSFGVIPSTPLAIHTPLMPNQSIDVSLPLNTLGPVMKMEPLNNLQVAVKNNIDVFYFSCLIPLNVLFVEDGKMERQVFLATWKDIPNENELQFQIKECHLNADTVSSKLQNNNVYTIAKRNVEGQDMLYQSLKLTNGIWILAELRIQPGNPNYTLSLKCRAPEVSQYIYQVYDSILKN

CCOc1cc(C)cc2oc(=O)cc(-c3ccccc3)c12
inactive: percent of DMSO control GFP [1] 99.5% | GFP response vs DMSO [2] 105% | percent response of DMSO control [3] 92% | GFP response vs DMSO [4] 123% | GFP response, % of DMSO [5] 92.8% | vesicle binding response [6] 138% | inhibition [7] -5.84% | superoxide response (% of plate) [8] 88.9% | aptamer binding inhibition [9] 4% | inhibition [10] 14.1% | response [11] 8.03% | binding (% of control) [12] 102% | efflux inhibition (fraction of control) [13] 0.18 | inhibition [14] 5% | differentiation response [15] -16.4%
54.7%: double positive events [6]

Cc1ccccc1OCCSc1nc2ncnc(N)c2[nH]1
inactive: percent of DMSO control GFP [1] 97.3% | GFP response vs DMSO [2] 105% | percent response of DMSO control [3] 104% | GFP response vs DMSO [4] 99.4% | GFP response, % of DMSO [5] 103% | vesicle binding response [6] 163% | inhibition [7] 8.15% | superoxide response (% of plate) [8] 97.8% | aptamer binding inhibition [9] 2% | inhibition [10] -6.91% | response [11] 3.1% | binding (% of control) [12] 96.7% | efflux inhibition (fraction of control) [13] 0.06 | inhibition [14] 1% | differentiation response [15] -8.27%
51.9%: double positive events [6]

CC(C)NNC(=O)c1ccncc1
55.2%: double positive events [6]
inactive: percent of DMSO control GFP [1] 100% | GFP response vs DMSO [2] 101% | percent response of DMSO control [3] 107% | GFP response vs DMSO [4] 114% | GFP response, % of DMSO [5] 111% | vesicle binding response [6] 178% | inhibition [7] -7.7% | superoxide response (% of plate) [8] 101% | aptamer binding inhibition [9] 2% | inhibition [10] -13.9% | response [11] -0.37% | binding (% of control) [12] 98.7% | efflux inhibition (fraction of control) [13] 0.22 | inhibition [14] 3% | differentiation response [15] -26%

O=C(/C=C/c1ccco1)N1CCN(c2ccccc2)CC1
56.2%: double positive events [6]
inactive: percent of DMSO control GFP [1] 103% | GFP response vs DMSO [2] 90.8% | percent response of DMSO control [3] 107% | GFP response vs DMSO [4] 86.3% | GFP response, % of DMSO [5] 92.7% | vesicle binding response [6] 210% | inhibition [7] 8.15% | superoxide response (% of plate) [8] 89% | aptamer binding inhibition [9] 1% | inhibition [10] 6.32% | response [11] 5.81% | binding (% of control) [12] 101% | efflux inhibition (fraction of control) [13] -0.09 | inhibition [14] 5% | differentiation response [15] -19.6%

Cn1c(=O)c2c(ncn2CC(O)CO)n(C)c1=O (stereo not given)
53.8%: double positive events [6]
inactive: percent of DMSO control GFP [1] 100% | GFP response vs DMSO [2] 99.9% | percent response of DMSO control [3] 93.9% | GFP response vs DMSO [4] 104% | GFP response, % of DMSO [5] 99.4% | vesicle binding response [6] 114% | inhibition [7] 11.9% | superoxide response (% of plate) [8] 93.5% | aptamer binding inhibition [9] 2% | inhibition [10] -7.53% | response [11] -0.09% | binding (% of control) [12] 81.7% | efflux inhibition (fraction of control) [13] 0.22 | inhibition [14] 9% | differentiation response [15] -8.27%

CCOc1ccc(NC(=O)N[C@@H](CCSC)C(=O)OC)cc1
inactive: percent of DMSO control GFP [1] 105% | GFP response vs DMSO [2] 106% | percent response of DMSO control [3] 104% | GFP response vs DMSO [4] 96.4% | GFP response, % of DMSO [5] 105% | vesicle binding response [6] 164% | inhibition [7] 5.36% | superoxide response (% of plate) [8] 117% | aptamer binding inhibition [9] 1% | inhibition [10] 5.32% | response [11] 4.65% | binding (% of control) [12] 98.5% | efflux inhibition (fraction of control) [13] -0.47 | inhibition [14] 6% | differentiation response [15] 9.49%
52.6%: double positive events [6]

CCc1cc(=O)oc2cc(C)c(CN3CCCC(C)C3)c(O)c12 (stereo not given)
inactive: percent of DMSO control GFP [1] 102% | GFP response vs DMSO [2] 103% | percent response of DMSO control [3] 103% | GFP response vs DMSO [4] 84.3% | GFP response, % of DMSO [5] 94.9% | vesicle binding response [6] 161% | inhibition [7] -5.84% | superoxide response (% of plate) [8] 105% | aptamer binding inhibition [9] 2% | inhibition [10] 26.7% | response [11] -0.18% | binding (% of control) [12] 73.4% | efflux inhibition (fraction of control) [13] 0.18 | inhibition [14] 5% | differentiation response [15] -18%
52.2%: double positive events [6]

CCOC(=O)NN1C(=O)c2ccccc2NC1c1ccc(OC)c(OC)c1 (stereo not given)
inactive: percent of DMSO control GFP [1] 95.1% | GFP response vs DMSO [2] 103% | percent response of DMSO control [3] 95.9% | GFP response vs DMSO [4] 103% | GFP response, % of DMSO [5] 99.6% | vesicle binding response [6] 121% | inhibition [7] 7.22% | superoxide response (% of plate) [8] 99.5% | aptamer binding inhibition [9] 2% | inhibition [10] -4.55% | response [11] -6.37% | binding (% of control) [12] 102% | efflux inhibition (fraction of control) [13] -0.05 | inhibition [14] 14% | differentiation response [15] 46.6%
64.4%: double positive events [6]

O=C(/C=C/c1ccc(Cl)cc1)NCCc1ccccc1
54.1%: double positive events [6]
inactive: percent of DMSO control GFP [1] 102% | GFP response vs DMSO [2] 92.8% | percent response of DMSO control [3] 97.9% | GFP response vs DMSO [4] 97.4% | GFP response, % of DMSO [5] 97.5% | vesicle binding response [6] 270% | inhibition [7] 2.56% | superoxide response (% of plate) [8] 106% | aptamer binding inhibition [9] -1% | inhibition [10] -7.53% | response [11] 2.01% | binding (% of control) [12] 98.2% | efflux inhibition (fraction of control) [13] -0.09 | inhibition [14] 7% | differentiation response [15] -5.05%

CN=C1c2cc3cc(OC)ccc3n2CCN1C
inactive: percent of DMSO control GFP [1] 101% | GFP response vs DMSO [2] 97.9% | percent response of DMSO control [3] 102% | GFP response vs DMSO [4] 93.3% | GFP response, % of DMSO [5] 99% | vesicle binding response [6] 177% | inhibition [7] 11.9% | superoxide response (% of plate) [8] 103% | aptamer binding inhibition [9] 4% | inhibition [10] 14.9% | response [11] -2.85% | binding (% of control) [12] 98.8% | efflux inhibition (fraction of control) [13] 0.1 | inhibition [14] 2% | differentiation response [15] 12.7%
62%: double positive events [6]
